Data taken from article PMC3218832.

Tests used:
Experiment in all cases: protein binding microarray; high values mean tight binding
Details in all cases: dsDNA, one strand shown
RELARELA (p65 homodimer) = RELARELA (p65 homodimer) (Homo sapiens, UniProt Q04206 1-307)
p50p50 homodimer = p50p50 homodimer (Homo sapiens, UniProt P19838 7-356)
p52p52 homodimer = target: T1, p52p52 homodimer (Homo sapiens, UniProt Q00653 4-332)
T1 sequence: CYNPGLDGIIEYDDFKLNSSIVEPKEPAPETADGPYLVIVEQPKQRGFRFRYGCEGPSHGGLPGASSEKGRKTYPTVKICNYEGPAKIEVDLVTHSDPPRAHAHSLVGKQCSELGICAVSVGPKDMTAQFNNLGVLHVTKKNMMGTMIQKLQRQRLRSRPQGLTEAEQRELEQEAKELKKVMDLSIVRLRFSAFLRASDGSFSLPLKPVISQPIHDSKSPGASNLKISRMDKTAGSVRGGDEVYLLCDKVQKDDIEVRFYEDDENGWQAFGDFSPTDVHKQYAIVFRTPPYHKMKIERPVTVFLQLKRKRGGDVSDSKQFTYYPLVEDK

[1] = target: RELA (p65) subunit of heterodimer;p50 subunit (Homo sapiens;Homo sapiens, UniProt Q04206;P19838 1-307;7-356)
Sequence of RELA (p65) subunit of heterodimer;p50 subunit (Q04206 1-307, chain 1 of 2): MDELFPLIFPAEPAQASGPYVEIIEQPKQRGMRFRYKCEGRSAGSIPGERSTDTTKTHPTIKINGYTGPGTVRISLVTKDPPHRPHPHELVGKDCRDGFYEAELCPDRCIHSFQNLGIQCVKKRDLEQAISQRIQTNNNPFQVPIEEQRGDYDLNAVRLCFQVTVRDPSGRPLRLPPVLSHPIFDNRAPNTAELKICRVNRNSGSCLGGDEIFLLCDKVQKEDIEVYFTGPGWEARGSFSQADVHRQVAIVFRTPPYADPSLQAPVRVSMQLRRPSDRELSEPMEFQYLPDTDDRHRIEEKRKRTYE
Sequence of RELA (p65) subunit of heterodimer;p50 subunit (P19838 7-356, chain 2 of 2): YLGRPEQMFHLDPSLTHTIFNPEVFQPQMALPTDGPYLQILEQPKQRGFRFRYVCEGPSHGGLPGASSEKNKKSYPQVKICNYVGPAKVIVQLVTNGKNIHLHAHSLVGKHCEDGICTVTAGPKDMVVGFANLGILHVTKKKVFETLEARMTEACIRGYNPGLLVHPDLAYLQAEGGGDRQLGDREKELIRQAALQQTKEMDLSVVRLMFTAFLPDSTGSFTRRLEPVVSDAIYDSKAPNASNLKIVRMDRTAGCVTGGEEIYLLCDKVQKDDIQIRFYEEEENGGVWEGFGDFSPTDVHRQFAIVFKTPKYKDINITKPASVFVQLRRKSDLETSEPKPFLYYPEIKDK

[2] = target: RELA (p65) subunit of heterodimer;p52 subunit (Homo sapiens;Homo sapiens, UniProt Q04206;Q00653 1-307;4-332)
RELB subunit;p50 subunit = RELB subunit;p50 subunit (Homo sapiens;Homo sapiens, UniProt Q01201;P19838 120-401;7-356)
RELB subunit;p52 subunit = target: T2, RELB subunit;p52 subunit (Homo sapiens;Homo sapiens, UniProt Q01201;Q00653 120-401;4-332)
T2 sequence 1: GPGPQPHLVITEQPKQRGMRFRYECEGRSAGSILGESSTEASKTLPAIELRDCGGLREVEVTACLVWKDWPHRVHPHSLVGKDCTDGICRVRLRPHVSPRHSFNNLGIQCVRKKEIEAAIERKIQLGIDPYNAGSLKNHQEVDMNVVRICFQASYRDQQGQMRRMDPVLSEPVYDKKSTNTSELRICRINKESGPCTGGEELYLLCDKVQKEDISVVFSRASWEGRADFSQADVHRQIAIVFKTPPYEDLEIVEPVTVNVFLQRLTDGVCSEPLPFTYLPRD
T2 sequence 2: T1 sequence

[3] = target: C-Rel subunit;p50 subunit (Homo sapiens;Homo sapiens, UniProt Q04864;P19838 1-285;7-356)
[4] = target: T3, C-Rel subunit;p52 subunit (Homo sapiens;Homo sapiens, UniProt Q04864;Q00653 1-285;4-332)
T3 sequence 1: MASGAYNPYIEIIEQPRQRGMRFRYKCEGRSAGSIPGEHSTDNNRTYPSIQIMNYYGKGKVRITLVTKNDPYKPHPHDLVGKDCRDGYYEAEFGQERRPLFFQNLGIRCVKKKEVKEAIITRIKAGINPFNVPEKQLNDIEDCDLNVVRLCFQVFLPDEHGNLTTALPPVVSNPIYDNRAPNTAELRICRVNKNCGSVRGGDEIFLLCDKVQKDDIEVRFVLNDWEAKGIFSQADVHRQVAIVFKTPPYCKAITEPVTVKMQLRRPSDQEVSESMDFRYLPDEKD
T3 sequence 2: T1 sequence

Sequence of RELARELA (p65 homodimer) (Q04206 1-307): as the sequence (Q04206 1-307, chain 1 of 2) above
Sequence of p50p50 homodimer (P19838 7-356): as the sequence (P19838 7-356, chain 2 of 2) above

Sequence	binding signal (RELARELA (p65 homodimer)) [z-score]	binding signal (p50p50 homodimer) [z-score]	binding signal (p52p52 homodimer) [z-score]	binding signal [1] [z-score]	binding signal [2] [z-score]	binding signal (RELB subunit;p50 subunit) [z-score]	binding signal (RELB subunit;p52 subunit) [z-score]	binding signal [3] [z-score]	binding signal [4] [z-score]
GAATTCGCCCT	0.00849	-0.928	-0.505	-0.461	-0.517	-0.698	-0.722	-0.531	-0.36
GAATGAGCCCT	-1.06	-1.39	-0.606	-0.778	-0.989	-1.17	-0.969	-1.55	-1.02
CAAGACCTCCC	-0.906	-1.11	-0.577	-0.688	-0.796	-0.585	-0.626	-0.818	-0.713
AAAGACTCCCT	-0.338	0.719	0.0106	0.327	0.161	0.395	0.156	-0.0953	0.0126
AGGAGCCCCCT	-0.528	1.32	0.61	1.07	0.992	1.2	1.26	1.02	0.757
AAATTGTCCCT	0.833	1.43	1.92	1.28	1.26	1.61	1.7	1.14	1.11
CGGGGCATCCT	-0.458	0.212	0.516	0.0241	0.306	0.179	0.34	0.188	0.458
CGGTGCTTCCC	0.809	0.562	2.72	1.22	1.98	1.09	2.06	0.924	2.22
AGGTTTTCCCC	3.11	1.14	3.16	2.17	2.48	2.01	2.3	1.8	2.63
AAAGGCCTCCC	-1.18	-0.959	-0.552	-0.794	-0.782	-0.857	-0.868	-1.17	-0.735
GGAAGGGCCCC	-0.533	-0.314	-0.0891	0.16	0.159	-0.313	-0.107	-0.00222	0.327
GGAAGCACCCT	-0.312	0.509	0.257	0.415	0.261	-0.129	0.214	0.0298	0.224
CAGTACCCCCC	-0.045	1.15	0.733	0.954	0.96	0.927	1.16	0.886	0.823
AAGAGGTTCCT	0.0133	-1.79	-0.462	-0.943	-0.822	-0.701	-0.585	-1.22	-0.637
GAATTTACCCT	0.959	0.984	0.839	0.86	0.817	0.602	0.504	0.6	0.479
AAAAGGGCCCT	-0.729	-0.423	-0.373	-0.762	-0.52	-0.464	-0.386	-1.07	-0.406
GAGTGACTCCC	-0.623	-0.849	-0.413	-0.796	-0.812	-0.601	-0.827	-0.837	-0.832
AGAATTGTCCC	0.95	0.906	0.873	0.803	0.85	0.82	0.675	0.87	0.604
AAAAAGGTCCC	0.243	0.679	0.569	0.331	0.184	0.63	0.428	0.216	0.157
AGATATCTCCT	-0.509	-1.24	-0.623	-0.927	-1.03	-1.19	-1.06	-1.37	-0.83

Sequence	binding signal (RELARELA (p65 homodimer)) [z-score]	binding signal (p50p50 homodimer) [z-score]	binding signal (p52p52 homodimer) [z-score]	binding signal [1] [z-score]	binding signal [2] [z-score]	binding signal (RELB subunit;p50 subunit) [z-score]	binding signal (RELB subunit;p52 subunit) [z-score]	binding signal [3] [z-score]	binding signal [4] [z-score]
GGAATTACCCC	2.91	0.961	1.76	1.92	2.08	1.18	1.85	1.44	2.35
GGGTGTGTCCC	0.547	0.331	1.38	0.647	1.02	0.42	0.593	0.648	0.813
CAGAGTGTCCC	0.916	0.0211	0.161	0.185	0.144	0.304	0.434	0.274	0.221
AGAAACTTCCC	2.01	0.652	0.45	0.846	0.818	0.409	0.541	0.576	0.741
GAAGACACCCC	-0.516	-0.135	-0.303	-0.324	-0.316	-0.183	0.105	-0.163	-0.242
AGAGGTGTCCT	-0.184	-1.69	-0.541	-0.927	-0.707	-0.854	-0.664	-1.22	-0.658
GAGTTATCCCT	-0.151	0.156	0.345	-0.075	0.135	0.201	0.304	-0.0693	-0.00956
CAATAAGTCCT	0.325	-1.39	-0.437	-0.836	-0.813	-0.817	-0.698	-0.578	-0.74
CAAGTTCCCCT	0.677	1.46	2.18	1.97	1.77	2.27	2.14	1.56	1.84
CAAATTTTCCC	2.86	1.18	1.47	1.48	1.47	1.08	1.27	1.5	1.39
CAGATACTCCC	-0.1	-0.181	-0.309	-0.154	-0.498	-0.145	-0.637	-0.312	-0.374
CGAGGCTTCCT	-0.994	-2.47	-0.827	-1.09	-1.19	-1.31	-1.05	-1.49	-1.05
GAAGGCATCCT	-0.848	-1.34	-0.851	-1.13	-1.21	-1.29	-1.12	-1.72	-1.14
GGAGTTCCCCT	2.77	1.14	2.83	2.64	2.79	2	2.29	2.61	3.5
GAGTGGATCCT	-0.466	-1.11	-0.663	-0.846	-1	-1.04	-0.919	-1.49	-0.92
GAATTCACCCC	0.545	0.437	0.192	0.892	0.806	0.49	0.753	0.643	0.698
CGGAACACCCT	-0.222	-0.182	-0.238	-0.453	-0.316	-0.373	-0.287	-0.444	-0.317
CGGGGTTCCCC	2.62	0.899	3.05	2.3	2.64	1.93	2.28	2.2	3.29
AAGTTCACCCC	-0.0981	0.184	0.0438	-0.0301	-0.0961	0.292	0.317	0.451	0.174
GAATGATCCCC	-0.194	0.816	0.548	0.936	0.697	0.943	0.595	0.665	0.409

Sequence	binding signal (RELARELA (p65 homodimer)) [z-score]	binding signal (p50p50 homodimer) [z-score]	binding signal (p52p52 homodimer) [z-score]	binding signal [1] [z-score]	binding signal [2] [z-score]	binding signal (RELB subunit;p50 subunit) [z-score]	binding signal (RELB subunit;p52 subunit) [z-score]	binding signal [3] [z-score]	binding signal [4] [z-score]
AGGTACGCCCC	-0.0324	0.221	0.402	0.321	0.526	0.233	0.441	0.444	0.674
AGGGTGCCCCT	-0.552	0.473	0.342	0.511	0.658	0.571	1.16	0.426	0.644
CGGGAACTCCT	1.67	0.314	0.181	0.357	0.17	-0.0239	0.0296	0.188	0.424
CAGATCGTCCT	-0.0967	-1.22	-0.471	-1	-0.796	-0.842	-0.777	-1.17	-0.663
CAATTCCTCCT	0.0653	-1.06	-0.655	-0.688	-0.609	-0.871	-0.932	-0.776	-0.597
AAGAGGCTCCC	-0.428	-1.01	-0.505	-0.958	-0.845	-0.665	-0.714	-1.12	-0.72
CGGTACATCCC	0.722	0.342	1.69	0.384	0.93	0.529	0.811	0.0779	0.879
AGAGGAATCCC	0.476	0.189	0.335	0.188	0.227	0.0745	0.269	0.405	0.416
AAATTGGCCCC	-0.344	0.122	-0.144	0.118	-0.121	0.375	0.258	0.04	-0.0339
GAGAATGTCCT	0.673	-1.23	-0.437	-0.682	-0.739	-1.01	-0.926	-0.737	-0.678
GGAGTTTTCCT	1.88	-0.38	-0.329	0.312	-0.0971	-0.676	-0.581	0.446	0.304
AAAGGATCCCT	-0.446	-0.455	-0.198	-0.582	-0.469	-0.388	-0.424	-0.748	-0.634
GAGAGATTCCC	1.47	0.649	0.325	0.844	0.545	0.433	0.292	0.909	0.551
GGGTGCTCCCT	-0.519	0.136	0.0774	-0.166	0.115	-0.21	-0.168	-0.0364	0.178
GGAGGCGCCCC	-0.259	-0.0933	-0.0824	-0.062	0.0158	0	0.214	-0.156	-0.0409
GGGGTGATCCC	0.248	0.402	1.59	0.62	1.16	0.387	0.685	0.527	0.91
CAGAACCTCCT	-0.658	-1.31	-0.791	-0.921	-0.938	-0.924	-0.944	-1.48	-0.853
AGGTGTGCCCT	-0.542	-1.63	-0.541	-0.712	-0.661	-0.956	-0.903	-0.883	-0.535
GGGTGTTTCCT	1.42	0.575	1.06	0.736	0.987	0.102	1.16	0.695	1.43
